The text below walks through data of PubChem BioAssay AID1918 (Vanderbilt High Throughput Screening Facility, 2009).

Hit rate of the full screen: of about 130,000 compounds, about 2,500 (1.9%) were called active. The list comes from a sample in which actives are over-represented; it also holds similar structures and randomly drawn compounds. Values without a mark were called inactive.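 How the source made its calls: active means signal ratio slope over the read window, or its plate-corrected B-score, at least 3 SD from the plate mean, either direction; inactive means the rest.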

In this test the target is ATP-sensitive inward rectifier potassium channel 1 (Homo sapiens) (UniProt P48048). Put plainly: ROMK potassium channel modulators, primary screen, cell-based, thallium flux, MLSMR library (AID 1918).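 Further: B-score of the F/F0 ratio slope over 7 to 12 s after thallium.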 The settings on record: Tet-inducible ROMK, thallium flux fluorescence; at 10 µM; actives lie on both sides.
ATP-sensitive inward rectifier potassium channel 1 (Homo sapiens), sequence (P48048 whole entry, looked up): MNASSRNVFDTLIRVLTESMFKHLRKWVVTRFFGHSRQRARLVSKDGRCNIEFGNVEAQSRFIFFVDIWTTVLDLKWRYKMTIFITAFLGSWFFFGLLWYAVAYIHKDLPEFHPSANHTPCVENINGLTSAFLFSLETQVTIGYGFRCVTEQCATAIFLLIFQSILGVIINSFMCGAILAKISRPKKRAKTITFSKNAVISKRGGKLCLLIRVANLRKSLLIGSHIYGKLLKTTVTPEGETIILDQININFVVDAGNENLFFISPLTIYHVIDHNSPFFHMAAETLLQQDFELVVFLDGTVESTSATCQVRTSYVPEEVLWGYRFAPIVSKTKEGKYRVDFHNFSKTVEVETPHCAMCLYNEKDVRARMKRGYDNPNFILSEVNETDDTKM
For `COc1ccc(-c2nc3cnccn3c2NC(C)(C)CC(C)(C)C)cc1O`, the B-score is -0.227.

In the case of `NS(=O)(=O)c1cccc(NC(=O)COC(=O)/C=C/c2ccco2)c1`, the B-score is 1.2.

Regarding `COC(=O)c1ccccc1NC(=O)C1CCN(S(=O)(=O)c2cc(OC)ccc2OC)CC1`, the B-score is 2.29 (active).

Turning to `O=C(O)CCC(=O)Nc1nc2ccc([N+](=O)[O-])cc2s1`, the B-score was 0.0361.

For `COc1cc2c(cc1O)C(SC)=NC(C)(C)C2`, the B-score was -6.55 (active).

For the molecule `Cc1cccc(-n2c(C)cc(/C=N\NC(=O)c3cccs3)c2C)c1`, the B-score is 0.454.

On to `Cc1ccc([N+](=O)[O-])c(OCCCNCC(C)O)c1` (stereo not given), for which the B-score is -0.00821.

Consider `CCNC(=O)COC(=O)/C=C/c1c(C)nn(Cc2cccc(OC)c2)c1Cl`, for which the B-score is -0.509.

Take `Cc1cc(-c2csc(N)n2)c(C)n1Cc1ccccc1`: the B-score was -1.12.

As to `COc1ccccc1-n1ccnc1SCC(=O)NC(C)(C)C`, the B-score is -0.243.

Take `COC(=O)c1ccccc1NC(=O)C1CC(=O)N(c2ccc(OC)cc2)C1` (stereo not given): the B-score is 0.403.

Consider `Cc1cccc(N2CCN(C(c3ccc(N(C)C)cc3)c3nnnn3C(C)(C)C)CC2)c1C` (stereo not given), for which the B-score was -2.94 (active).

For the molecule `COc1ccc(Br)cc1/C=N/NC(=O)c1cccc(S(=O)(=O)N2CCOCC2)c1`, the B-score is -0.0649.

On to `Cc1ccc(SCCC(=O)NCc2ccccn2)cc1`, for which the B-score was -0.142.

Regarding `O=C(NNC(=S)NCCCN1CCOCC1)c1ccncc1`, the B-score was -0.0357.

Take `CSc1ccccc1NC(=O)CN(C)CC(=O)Nc1ccc(Cl)cc1[N+](=O)[O-]`: the B-score is -1.12.

As to `Oc1c(C=Nc2cccc3nsnc23)ccc2ccccc12`, the B-score is -0.773.

Regarding `Cc1noc(COc2ccccc2OCC(O)CNC(C)(C)C)n1` (stereo not given), the B-score was -0.0138.

On to `N=c1n(CCc2ccccc2)c2ccccc2n1Cc1ccccc1F`, for which the B-score was -3.48 (active).

As to `N#Cc1c(-c2ccc(F)cc2)nc(-c2ccccc2)[nH]c1=O`, the B-score was -1.43.

On to `Cc1cc(/C=N/NC(N)=O)c(C)n1C1CCCCC1`, for which the B-score is 3.24 (active).

`Cc1ccc2c(c1)C(O)(CC(=O)c1cccc(-n3cccc3)c1)C(=O)N2` (stereo not given): the B-score was 0.00843.

Turning to `CCC(c1nnnn1C1CCCC1)N(Cc1cccs1)Cc1cc2cccc(C)c2[nH]c1=O` (stereo not given), the B-score is -3.89 (active).

For `COc1ccc(NC(=O)c2ccccc2CC[N+](=O)[O-])cc1`, the B-score was 0.216.

For `COc1cccc(CN(C)CC(=O)NCc2ccccc2Cl)c1OC`, the B-score was -0.0981.

On to `O=C(NNC(=S)NCc1ccco1)C(c1ccccc1)c1ccccc1`, for which the B-score is -0.0839.

As to `CCS(=O)(=O)C1=NSC2=NC(=O)/C(=C\c3cc(C)n(-c4cccc(OC)c4)c3C)C(=N)N21`, the B-score was 1.02.

With `CCN1CCC2(CCN(Cc3cn[nH]c3-c3ccc(OC)c(F)c3)C2)C1` (stereo not given), the B-score is 0.101.

With `CC(C)OCC(O)CN1CCN(C(c2ccccc2)c2ccccc2)CC1` (stereo not given), the B-score was -0.0404.

With `C=CCNC(=O)COC(=O)CNC(=O)c1cc(Cl)cc([N+](=O)[O-])c1`, the B-score is 0.319.

Consider `Cc1sc2c(c1C)c(=O)n(-c1ccccc1)c(=O)n2CC(=O)NCC1CCCO1` (stereo not given), for which the B-score is 0.885.

Regarding `CCOc1ccc2nc(N3CCCN(C(=O)Nc4ccccc4C)CC3)c(C#N)cc2c1`, the B-score is -5.81 (active).

With `Cc1ccc(S(=O)(=O)C2(S(=O)(=O)c3ccc(C)cc3)CCCC2)cc1`, the B-score was 3.4 (active).

`CCCN(Cc1cc2cccc(C)c2[nH]c1=O)S(C)(=O)=O`: the B-score is -0.178.

Turning to `CCc1nc2ccccc2c(C(=O)NCc2ccc(OC)cc2)c1C`, the B-score is 0.0138.

On to `Cc1cc(=O)oc2c1c(C)nn2-c1ccc(Cl)cc1`, for which the B-score is 0.108.

As for `Cc1nnnn1/C(=C\c1ccccc1)C(=O)OCC(=O)N1CC2(C)CC1CC(C)(C)C2` (stereo not given), the B-score is -5.08 (active).

With `COc1ccc(CCNC(=O)COC(=O)/C=C/c2cccs2)cc1OC`, the B-score is -0.931.

For `O=C(NC(Nc1nc2ccc([N+](=O)[O-])cc2s1)(C(F)(F)F)C(F)(F)F)c1ccccc1`, the B-score is -4.53 (active).

With `NC1=NC(=O)C(Cc2cccc(Cl)c2)S1` (stereo not given), the B-score is -2.18.

With `CCN(CC)N=Nc1cccc(NC(C)=O)c1`, the B-score was 0.863.

Take `CCC1(C)Cc2c(sc3nc(SC)nc(N)c23)CO1` (stereo not given): the B-score was -1.15.

Consider `O=C(Nc1ccccc1Cl)c1ccc2nsnc2c1`, for which the B-score was -0.621.

As for `CCc1ccc(-n2c(=S)sc3c(=O)n(-c4ccccc4OC)c(=S)[nH]c32)cc1`, the B-score was 0.222.

`c1ccc(C2c3[nH]c4ccccc4c3CCN2Cc2cccn2-c2cccnc2)nc1` (stereo not given): the B-score was -0.00648.

On to `CCC1(C)Cc2c(sc3nc4n(c(=O)c23)CCCS4)CO1` (stereo not given), for which the B-score was -0.196.

Consider `Cc1ccc(N2C(=O)SC(N(CC(=O)O)c3ccc(C)cc3)C2=O)cc1` (stereo not given), for which the B-score is 0.244.

`CC(=O)Nc1ccc(OCCC[n+]2cccc(C(=O)[O-])c2)cc1`: the B-score was 0.158.

As to `Cc1ccc(NC(=O)C(=O)NCC2CCN(C(=O)c3cccc([N+](=O)[O-])c3)CC2)cc1`, the B-score is 0.475.

In the case of `CCCOc1ccccc1C(=O)NCCCC(=O)O`, the B-score was 0.945.

For the molecule `CCc1cccc2c(=O)c(C(=O)NCCCOC)c[nH]c12`, the B-score is 0.0144.

Turning to `O=C1/C(=C\c2ccccc2Cl)SC(=S)N1CCC(=O)N1CCCc2ccccc21`, the B-score was -0.502.

As to `CCOC(=O)NC(=O)/C(C#N)=C\c1ccccc1`, the B-score was -1.48.

As for `CC(C)(c1ccccc1)c1ccc(OCCN)cc1`, the B-score is -2.62 (active).

As to `CCN(C(=O)CSc1nc2ccccc2n1CC)C1CCS(=O)(=O)C1` (stereo not given), the B-score was -1.63.

Turning to `Cc1ccc(C(=O)N/C(=C\c2ccco2)C(=O)NC2CCS(=O)(=O)C2)cc1` (stereo not given), the B-score is 0.484.

In the case of `Cc1nc(-c2ccccc2)sc1C(=O)/C=C/N(C)C`, the B-score was 0.143.

Consider `CCC(C)(C)NC(=O)C(c1cccc(OC)c1OC)N(CC(C)C)C(=O)CCC(=O)Nc1cc(C)on1` (stereo not given), for which the B-score is -1.25.

On to `C/C=C/C=C/C(=O)OCC(=O)Nc1ccc(Cl)cc1`, for which the B-score is -0.0163.

For the molecule `COc1cccc(C2Nc3cccc4cccc(c34)N2)c1`, the B-score was -0.051.

Take `CN(C)c1ccc(C=C2C(=O)OC3(CCCC3)OC2=O)cc1`: the B-score was -4.03 (active).

With `Cc1cc(C)n(CC(=O)Nc2ccc([N+](=O)[O-])cc2)n1`, the B-score is 0.748.

For the molecule `CCCC(c1nnnn1C(C)(C)C)N1CCN(Cc2ccccc2)CC1` (stereo not given), the B-score was -13.3 (active).

For `CCOC(=O)C1CCN(C(=O)c2ccccc2N(C)S(=O)(=O)c2ccccc2)CC1`, the B-score was 0.0133.

Turning to `O=C(Nc1cccc(C(F)(F)F)c1)c1ccc(N2CCNCC2)c([N+](=O)[O-])c1`, the B-score is -4.07 (active).

In the case of `COC(=O)COc1ccc(C2NC(=O)NC(C)=C2C(=O)NCc2ccccc2)cc1OC` (stereo not given), the B-score was 0.834.

For the molecule `O=C(N/N=C/c1ccc(OCC2COCCO2)cc1)c1ccc(Br)cc1` (stereo not given), the B-score was 0.0877.

Consider `Cc1nc2sc3c(c2c(=O)n1NC(=O)CCl)CCCC3`, for which the B-score was -0.421.

Turning to `CC(=O)N1CCN(c2cccc(C)c2C)CC1`, the B-score was -0.0972.

For `COC(=O)N/N=C/c1cn(CCCOc2ccc(C)cc2)c2ccccc12`, the B-score was 0.506.

As for `CC(=O)Oc1ccc(C)cc1N1C(=O)c2ccc(C(=O)O)cc2C1=O`, the B-score was 0.575.

For `Fc1ccc2[nH]c3c(N4CCSCC4)ncnc3c2c1`, the B-score was -5.22 (active).

Take `[O-][n+]1c2c(nn1-c1ccc(Cl)c(Cl)c1)-c1nonc1CC2`: the B-score is -0.675.

`COc1ccc(C(=O)NC2CCN(C(=S)NCCc3ccccc3)CC2)cc1`: the B-score is -0.464.

Take `CCS(=O)(=O)c1ccc(C(=O)NC)c(Cl)c1Cl`: the B-score was 0.613.

For the molecule `O=C(NC1CC1)C1CCCN(C(=O)NC2CCCCC2)C1` (stereo not given), the B-score is 0.0365.

As for `CN1CCN(CC(=O)Nc2cccc([N+](=O)[O-])c2)CC1`, the B-score is 0.51.

With `CCN(CC)S(=O)(=O)c1ccc(NC(=O)c2cccnc2Cl)c(NC(=O)c2cccnc2Cl)c1`, the B-score is 0.845.

For the molecule `Cc1ccc(NC(=O)c2cccnc2C(=O)Nc2ccc(C)cc2)cc1`, the B-score was 0.166.

As to `COc1cc2c(cc1OC)C(C(C)C)=NC(C)(C)C2`, the B-score is -0.0102.

Take `CN(/C(=N/S(=O)(=O)c1cccs1)c1ccccc1)c1ccc(O)cc1`: the B-score was 0.111.

On to `O=C(CN(C(=O)c1csnn1)c1cccc(F)c1)NCc1ccc(F)cc1`, for which the B-score was 0.442.

In the case of `O=C(NC(=O)N1CCOCC1)c1ccccc1`, the B-score was 0.751.

On to `CSc1ccc(CNCCN2CCOCC2)cc1`, for which the B-score was -0.131.

Regarding `CS(=O)(=O)c1ccc(Cl)c(NC(=O)Nc2ccccc2)c1`, the B-score is -8.31 (active).

As for `Fc1cccc(CSc2nnc3ccc(-c4ccncc4)nn23)c1`, the B-score is 1.92.

`CCCN(CCC)CC(O)COc1ccccc1C(=O)Nc1ccccc1` (stereo not given): the B-score was -3.37 (active).

Regarding `CCOc1ccccc1N1CCN(C(=O)COc2ccc3c(C)cc(=O)oc3c2)CC1`, the B-score was 0.824.

With `Cc1nccc(-c2ccc(-n3c(C)ccc3C)cc2)n1`, the B-score is -1.01.

Regarding `O=C(O)c1ccc2c(c1)C(=O)N(c1ccc(/C=C/C(=O)c3ccccc3)cc1)C2=O`, the B-score was -2.93 (active).

Regarding `Cc1cc(/C=N/NC(=O)c2cccnc2)c(C)n1CC(C)C`, the B-score is 1.51.

For `O=C(Cn1ncc(N2CCCC2)c(Br)c1=O)c1ccc(Cl)cc1`, the B-score is -0.342.

Turning to `O=C(NCc1ccc2c(c1)OCO2)c1ccc2c(c1)C(=O)N(CC1CCCO1)C2=O` (stereo not given), the B-score was 0.455.

Take `O=C(C1CCCN1S(=O)(=O)c1ccc(Br)cc1)N1CCOCC1` (stereo not given): the B-score is -0.207.

As to `O=C(O)c1ccccc1C(=O)Nc1ccccc1[N+](=O)[O-]`, the B-score was -0.117.
